The values that follow come from PubChem BioAssay (EPA / NIEHS).

Calls of active or inactive are those of the source. The calls were made as follows: active = hit-call score of the fitted dose curve at least 0.9, where 1 is the maximum; inactive = score below 0.9.

The term AC50 denotes the concentration at which the activity in the assay is half-maximal.

Assay [1] addresses Nuclear respiratory factor 1 (Homo sapiens) (UniProt Q16656). Put plainly: ATG_NRF1_CIS: Attagene CIS-FACTORIAL HepG2 Assay for human Nuclear Respiratory Factor 1 (NRF1) Orphan Gene (AID 2282987). The conditions noted are these: HepG2 NRF1 cis-element reporter, Attagene multiplex; actives raise or lower the signal. The method in brief:
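Human hepatoma HepG2 cells carrying transfected promoter-regulated reporter units were incubated with test chemicals for 24 h. Reporter transcripts were measured by RT-PCR plus capillary electrophoresis, and endpoints derived by bidirectional fitting with DMSO as baseline.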

A short description of assay [2]: ATG_NFI_CIS: Attagene CIS-FACTORIAL HepG2 Assay for human Nuclear Factor I (NFI) (AID 2282989). The conditions noted are these: HepG2 cis-regulatory reporter, NFI response element transcription; actives raise or lower the signal. In a few lines: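 Read-out: reporter mRNA via RT-PCR plus capillary electrophoresis with fluorescence detection. Transiently transfected HepG2 (endogenous TF activity on cis promoters), 24 h compound exposure; gain or loss of signal fitted against DMSO.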

The target of assay [3] is Myc proto-oncogene protein (Homo sapiens) (UniProt P01106). The experiment in a line: ATG_Myc_CIS: Attagene CIS-FACTORIAL HepG2 Assay for human Myelocytomatosis (Myc) Proto-Oncogene Transcription Factor (AID 2282990). The settings on record: HepG2, Attagene cis-reporter transcription factor activity; actives raise or lower the signal. The method in brief: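 Transiently transfected HepG2 cells bearing cis-promoter reporter units for endogenous transcription factors; 24 h exposure. Reporter mRNA measured by RT-PCR, 6-FAM primer extension, HpaI cut and capillary electrophoresis; bidirectional fit relative to DMSO.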

Assay [4] is described as follows: ATG_NRF2_ARE_CIS: Attagene CIS-FACTORIAL HepG2 Assay for human Nuclear Factor Erythroid 2 Related Factor 2 (NFR2) response to Antioxidant Response Elements (ARE) (AID 2282992).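 As to AC50: reporter mRNA level measured by RT-PCR and capillary electrophoresis fluorescence.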 The settings on record: HepG2 Attagene ARE/NRF2 reporter, transcription factor activity; actives raise or lower the signal. In a few lines: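 HepG2 cells transiently transfected with multiplexed cis-element reporter constructs, 24 h after chemical dosing; reporter mRNA quantified by RT-PCR, fluorescent primer extension, HpaI digestion and capillary electrophoresis. Bidirectional fit relative to DMSO.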

Assay [5] in a line: ATG_Oct_MLP_CIS: Attagene CIS-FACTORIAL HepG2 Assay for human Octamer-Binding Transcription Factor (Oct) (AID 2282993). The settings on record: HepG2 Attagene cis-factorial Oct reporter, mRNA; actives raise or lower the signal. The method in brief:
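Read-out: reporter mRNA via RT-PCR plus capillary electrophoresis of 6-FAM-labelled fragments. Transiently transfected HepG2, 24 h exposure, endogenous TF activity on cis elements. Gain or loss of signal fitted relative to DMSO.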

Assay [6] has as its target Cellular tumor antigen p53 (Homo sapiens) (UniProt P04637). The experiment in a line: ATG_p53_CIS: Attagene CIS-FACTORIAL HepG2 Assay for human p53 Transcription Factor (AID 2282994). The conditions noted are these: HepG2 p53 cis-element reporter, Attagene mRNA; actives raise or lower the signal. In a few lines: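 HepG2 cells transiently transfected with cis-regulated multiple reporter transcription units, dosed 24 h. Reporter mRNA measured by RT-PCR, 6-FAM primer extension, HpaI digestion and capillary electrophoresis; bidirectional fit relative to DMSO.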

Cellular tumor antigen p53 (Homo sapiens), sequence (P04637 whole entry, looked up): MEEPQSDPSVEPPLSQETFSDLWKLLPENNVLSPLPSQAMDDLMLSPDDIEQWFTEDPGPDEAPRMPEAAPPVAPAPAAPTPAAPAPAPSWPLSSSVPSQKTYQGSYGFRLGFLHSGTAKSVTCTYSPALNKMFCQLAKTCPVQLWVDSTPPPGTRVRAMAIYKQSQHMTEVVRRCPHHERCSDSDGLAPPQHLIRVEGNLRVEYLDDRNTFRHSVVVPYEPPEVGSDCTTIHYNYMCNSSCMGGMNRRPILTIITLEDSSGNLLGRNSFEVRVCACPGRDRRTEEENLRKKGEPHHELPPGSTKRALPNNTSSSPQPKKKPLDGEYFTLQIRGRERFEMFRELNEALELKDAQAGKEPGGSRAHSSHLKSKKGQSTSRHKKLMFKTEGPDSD
Myc proto-oncogene protein (Homo sapiens), sequence (P01106 whole entry, looked up): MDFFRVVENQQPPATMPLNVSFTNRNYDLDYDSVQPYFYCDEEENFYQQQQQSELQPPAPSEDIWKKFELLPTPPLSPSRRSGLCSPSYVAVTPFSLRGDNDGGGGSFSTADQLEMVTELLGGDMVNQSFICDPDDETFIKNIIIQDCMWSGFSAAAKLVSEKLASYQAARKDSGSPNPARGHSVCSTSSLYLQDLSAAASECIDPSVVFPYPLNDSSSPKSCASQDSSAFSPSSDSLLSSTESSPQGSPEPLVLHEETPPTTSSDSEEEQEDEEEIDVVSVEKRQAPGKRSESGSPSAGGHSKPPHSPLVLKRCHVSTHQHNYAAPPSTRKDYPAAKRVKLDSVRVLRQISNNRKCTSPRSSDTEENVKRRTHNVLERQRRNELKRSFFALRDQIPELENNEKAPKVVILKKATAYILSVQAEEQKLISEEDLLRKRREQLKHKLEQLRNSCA
Nuclear respiratory factor 1 (Homo sapiens), sequence (Q16656 whole entry, looked up): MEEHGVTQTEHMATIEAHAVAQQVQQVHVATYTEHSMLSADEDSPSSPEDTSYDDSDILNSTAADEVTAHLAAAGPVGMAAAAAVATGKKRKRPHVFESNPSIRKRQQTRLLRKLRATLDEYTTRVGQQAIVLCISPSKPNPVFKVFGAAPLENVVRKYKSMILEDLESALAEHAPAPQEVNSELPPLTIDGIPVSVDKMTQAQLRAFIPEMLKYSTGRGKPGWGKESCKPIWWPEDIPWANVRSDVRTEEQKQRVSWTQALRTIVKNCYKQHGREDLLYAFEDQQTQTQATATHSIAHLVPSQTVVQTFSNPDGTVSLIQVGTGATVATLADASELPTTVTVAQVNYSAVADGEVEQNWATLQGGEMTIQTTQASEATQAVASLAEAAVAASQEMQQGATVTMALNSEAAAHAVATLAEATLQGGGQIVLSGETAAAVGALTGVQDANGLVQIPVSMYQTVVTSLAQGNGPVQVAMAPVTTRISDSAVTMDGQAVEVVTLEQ

`CC(C)OC(=O)c1ccccc1`: the call in assay [1], in assay [2], in assay [3], in assay [4], in assay [5] and in assay [6] was inactive.

`CCCCNS(=O)(=O)c1ccccc1`: the call in assay [1], in assay [2], in assay [3], in assay [4], in assay [5] and in assay [6] was inactive.

As for `O=C(O)c1cc(O)c2ccccc2c1O`, the outcome in assay [1], in assay [2], in assay [5] and in assay [6] was inactive. Also, the half-maximal activity concentration (AC50) in assay [3] was 43.6 µM (active); in assay [4] it was 7.34 µM (active).

Consider `C[Si](C)(C)N[Si](C)(C)C`, for which the molecule was classed as inactive in assay [1], in assay [2], in assay [3], in assay [4], in assay [5] and in assay [6].

Turning to `O=C(O)/C=C/c1ccccc1`, the call in assay [1], in assay [2], in assay [3], in assay [4], in assay [5] and in assay [6] was inactive.

For the molecule `COC(=O)c1ccccc1C`, the result in assay [1], in assay [2], in assay [3], in assay [4], in assay [5] and in assay [6] was inactive.

Regarding `O=C(O)CC(C(=O)O)S(=O)(=O)O` (configuration not stated), the molecule was classed as inactive in assay [1], in assay [2], in assay [3], in assay [4], in assay [5] and in assay [6].

Consider `CC(C)(c1ccccc1)c1ccc(Nc2ccc(C(C)(C)c3ccccc3)cc2)cc1`, for which the call in assay [1], in assay [2], in assay [3], in assay [4], in assay [5] and in assay [6] was inactive.

In the case of `CCCCCCCC(=O)OCC(COC(=O)CCCCCCC)OC(=O)CCCCCCC`, the molecule was called inactive in assay [1], in assay [2], in assay [3], in assay [4], in assay [5] and in assay [6].

On to `O=C(OCCc1ccccc1)c1ccccc1`, for which the result in assay [1], in assay [2], in assay [3], in assay [4], in assay [5] and in assay [6] was inactive.

Consider `Nc1ccc(Cl)c(N)c1`, for which the molecule was called inactive in assay [1], in assay [2], in assay [3], in assay [4] and in assay [5].

Consider `COC(=O)C=Cc1ccccc1`, for which the call in assay [1], in assay [2], in assay [3], in assay [4] and in assay [5] was inactive.

For the molecule `CC(=O)C(C)C`, the molecule was classed as inactive in assay [1], in assay [2], in assay [3], in assay [4], in assay [5] and in assay [6].

As to `C=CC(=O)O[C@H]1C[C@@H]2CC[C@@]1(C)C2(C)C`, the molecule was classed as inactive in assay [1], in assay [2], in assay [5] and in assay [6]. Further, the AC50 is 167 µM (active) in assay [3] and 32.1 µM (active) in assay [4].

As to `CC(=O)OC/C=C(/C)CCC=C(C)C`, the result in assay [1], in assay [2], in assay [3], in assay [4], in assay [5] and in assay [6] was inactive.

Consider `C=Cc1cccc(C)c1`, for which the result in assay [1], in assay [2], in assay [3], in assay [4], in assay [5] and in assay [6] was inactive.

For `CCCCCC(=O)OCC`, the outcome in assay [1], in assay [2], in assay [3], in assay [4], in assay [5] and in assay [6] was inactive.

Regarding `CCC(C)c1ccccc1` (configuration not stated), the molecule was called inactive in assay [1], in assay [2], in assay [3], in assay [4], in assay [5] and in assay [6].

Regarding `C=C[C@@]1(C)CC(=O)[C@]2(O)[C@@]3(C)[C@@H](O)CCC(C)(C)[C@@H]3[C@H](O)[C@H](OC(C)=O)[C@@]2(C)O1`, the result in assay [1], in assay [2], in assay [3] and in assay [5] was inactive. In addition, the concentration at half-maximal activity (AC50) was 2.95 µM (active) in assay [4] and 0.983 µM (active) in assay [6].

Turning to `CCCSSCCC`, the molecule was called inactive in assay [1], in assay [2], in assay [3], in assay [4], in assay [5] and in assay [6].

As for `CC1CCC(=O)C1=O` (configuration not stated), the molecule was classed as inactive in assay [1], in assay [2], in assay [3], in assay [4] and in assay [5].

Regarding `CC1=CP(=O)(c2ccccc2)CC1` (configuration not stated), the call in assay [1], in assay [2], in assay [3], in assay [4], in assay [5] and in assay [6] was inactive.

`COC(=O)CC(C)CCC=C(C)C` (configuration not stated): the molecule was classed as inactive in assay [1], in assay [2], in assay [3], in assay [4], in assay [5] and in assay [6].

For `CC(C)=CCCC(C)=CC#N`, the call in assay [1], in assay [2], in assay [3], in assay [4], in assay [5] and in assay [6] was inactive.

For `CCOC(=O)OC(=O)OCC`, the outcome in assay [1], in assay [2], in assay [3], in assay [4], in assay [5] and in assay [6] was inactive.

As for `Cc1ccc(S(=O)(=O)N=C=O)cc1`, the molecule was called inactive in assay [1], in assay [2], in assay [3], in assay [4], in assay [5] and in assay [6].

Take `CC(C)c1cc(C(C)C)cc(C(C)C)c1`: the AC50 in assay [1] was 174 µM (active); in assay [2], 151 µM (active); in assay [3], 161 µM (active); in assay [4], 66.3 µM (active). In addition, the molecule was called inactive in assay [5] and in assay [6].

Consider `C=CCNCC=C`, for which the molecule was called inactive in assay [1], in assay [2], in assay [3], in assay [4], in assay [5] and in assay [6].

On to `CC1=NN(c2ccc(S(=O)(=O)O)cc2)C(=O)C1N=Nc1ccccc1` (configuration not stated), for which the call in assay [1], in assay [2], in assay [3], in assay [4] and in assay [5] was inactive.

For the molecule `C=C(C)C1CC=C(C)C(OC(C)=O)C1` (configuration not stated), the molecule was called inactive in assay [1], in assay [2], in assay [3], in assay [4], in assay [5] and in assay [6].

Take `N#CC1(N)CCCCC1`: the outcome in assay [1], in assay [2], in assay [3], in assay [4], in assay [5] and in assay [6] was inactive.
